Cruzain Triton = inhibitors of Trypanosoma cruzi cruzain with detergent; P25779; purified cruzain, Z-FR-AMC fluorescence, 0.01% Triton; Potency, µM, for the others: max response, negative = inhibition, usual class: inhibitors; 200,000 tested, 0.43% active;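 note: plate controls were neutral wells for no effect and buffer without enzyme for full effect; nearly all actives have a fitted effect of over 40% in size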
Target sequence (P25779 123-467 limits assumed): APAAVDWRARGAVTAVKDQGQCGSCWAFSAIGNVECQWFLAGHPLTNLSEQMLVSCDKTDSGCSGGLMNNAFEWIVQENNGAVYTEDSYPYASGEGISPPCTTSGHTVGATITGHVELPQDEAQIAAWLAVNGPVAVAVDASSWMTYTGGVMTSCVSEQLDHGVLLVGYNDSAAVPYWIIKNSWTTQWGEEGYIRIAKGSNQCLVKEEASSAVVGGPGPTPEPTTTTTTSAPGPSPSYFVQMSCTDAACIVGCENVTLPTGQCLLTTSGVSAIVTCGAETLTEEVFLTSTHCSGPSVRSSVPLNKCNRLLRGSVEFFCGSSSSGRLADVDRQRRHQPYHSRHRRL
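Enzyme 1.5 nM, Z-FR-AMC 2 uM, NaOAc 100 mM pH 5.5, DTT 5 mM, Triton X-100 0.01%; 15 min RT compound preincubation; kinetic ex360/em450, 60 s delta.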
NS1 function inh = blocks influenza NS1 protein function. 270,000 tested, 0.4% active. Potency, µM (titrated, usually from 46.1 µM), without a hit: at the top dose activity, positive = more growth. AID 2326; calls by dose curve; note: actives are rising curves; nearly all actives have a fitted effect of over 50% in size
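Read-out: OD600 growth recovery of NS1-expressing budding yeast. Cells grown overnight at 30C in -URA glucose medium, washed, resuspended and diluted 1:100 in 2% galactose assay medium, pH 6.0. Same strain lacking NS1 served as positive control.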
Cruzain inh noDet = blocks cruzain activity in detergent-free assay | purified cruzain, Z-FR-AMC fluorescence, no detergent | AID 1476 | Potency, µM, inactives show max response, negative = inhibition, usual class: inhibitors | 200,000 tested, 2.3% active;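 note: plate controls were enzyme without inhibitor for no effect and buffer without enzyme for full effect; nearly all actives have a fitted effect of over 40% in size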
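Purified cruzain at 1.5 nM, pre-incubated 15 min with compound at room temperature in 100 mM sodium acetate pH 5.5, 5 mM DTT, 0.00005% Triton X-100. Reaction started with 2 uM Z-FR-AMC; AMC fluorescence increase over 60 s gives rate.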
* hit, by the source's call; ? = inconclusive; . = no result given. This excerpt belongs to a sample that is enriched for hits. Unless noted, calls come from the whole dose curve; as a rule, active = well fitted curve in the direction sought with a large enough effect; inconclusive = small, poorly fitted or top-dose-only effect, or another doubt; inactive = no such curve, though single readings can be large; an effect the other way counts as inactive or inconclusive. Potency is the fitted concentration of half-maximal effect.

SMILES | Cruzain Triton | NS1 function inh | Cruzain inh noDet
CCCC(=O)OCC(=O)Nc1ccc2[nH]c(=O)[nH]c2c1 | . | 4% | .
COc1ccccc1Nc1nc(-c2sc(NC(=O)c3ccc([N+](=O)[O-])cc3)nc2C)cs1 | 1% | 18% | 4µM*
CCOc1ccccc1Nc1nnc(SC(C)C(=O)Nc2nc(-c3ccccc3)cs2)s1 (stereo not drawn) | -5% | 3% | 7.9µM*
Cn1cc(C(=O)N/N=C/C=C/c2ccccc2)ccc1=O | -9% | -4% | -6%
COc1ccc(C)cc1-n1nnnc1SCC(=O)c1ccc2c(c1)OCCO2 | 0% | 1% | 25µM*
CCOc1ccc(/C=C2/SC(=S)N(n3c(C)ccc3C)C2=O)cc1 | -6% | 5% | -41%
COc1ccc(C2C(C#N)=C(N)N(c3cccnc3)C3=C2C(=O)CCC3)cc1Cn1cc([N+](=O)[O-])cn1 (stereo not drawn) | -3% | 13% | -12%
COc1ccc2c(c1)O[C@@H](c1cccc(C(F)(F)F)c1)[C@H](OC(=O)N[C@H](C)C1CCCCC1)C2=O | -1% | . | -1%
O=C(Nc1ccccc1)Nc1nnc(/C=C/c2ccccc2Cl)s1 | -4% | 24% | 25µM*
NC(=O)c1ccccc1NC(=O)C1CCCN(c2ncnc3onc(-c4ccc(F)cc4)c23)C1 (stereo not drawn) | -3% | . | 5%
COc1cccc2c1cc1c(=O)n(CC(=O)N3CCN(c4ccccc4F)CC3)nc(C)n12 | -2% | . | 5%
c1ccc(C2=Nn3c(nnc3-c3cc(-c4ccccc4)n[nH]3)SC2)cc1 | -7% | -83% | -6%
O=C1OCCN1C(=O)[C@H]1[C@H](c2ccc(F)cc2)C(c2cccc(Cl)c2)=NN1c1ccccc1 | -4% | . | 20µM*
O=C(/C=C/c1ccco1)NC(=S)Nc1nc(-c2ccc(Cl)cc2)cs1 | -2% | 13% | 5µM*
Cc1ccc2nc(C3CCCN(C(=O)NCc4ccccc4)C3)[nH]c2c1 (stereo not drawn) | ? | 1% | 6.3µM*
CC(=O)c1ccc(NC(=O)Cn2nc(C(F)(F)F)c3c2CCCC3)cc1 | -9% | . | 17%
CCOC(=O)/C(C#N)=N/Nc1ccc(S(=O)(=O)N2CCc3ccccc32)cc1 | -7% | 10% | 25µM*
CCC(=O)CCC(=O)c1ccc2ccccc2c1 | -4% | 3% | -7%
CCn1c2ccccc2c2cc(NC(=O)CSc3nnc(-c4cccc(C)c4)o3)ccc21 | 7% | -7% | 7.9µM*
COc1ccc2c(c1)C(=O)[C@@H](OC(=O)Nc1ccc(C)c(Br)c1)[C@H](c1ccc(OC)c(Br)c1)O2 | 1% | . | 25µM*
Cc1cc(N2CCCCC2)nc2ccc(NC(=O)CCC(=O)N3CCN(c4cccc(Cl)c4)CC3)cc12 | 16µM* | . | ?
O=[N+]([O-])c1ccc(N2CCCC2)cc1N/N=C1\CN2CCC1CC2 | ? | 14% | 25µM*
Oc1ccc(Nc2nc(-c3ccccc3)nc3ccccc23)cc1 | . | 1% | .
COC(=O)c1cc2c(=O)n3ccccc3nc2n(Cc2cccnc2)c1=N | . | 6% | .
C[C@@H]1[C@@H](C)N1C[C@H](O)Cn1ccnc1[N+](=O)[O-] (stereo partly drawn) | -1% | 3% | -1%
SMILES | Cruzain Triton | NS1 function inh | Cruzain inh noDet
CCOC(=O)C1CCCN(S(=O)(=O)c2ccc3[nH]c(=O)oc3c2)C1 (stereo not drawn) | 1% | . | 9%
CN(CCO)Cc1ncccc1O | -3% | -4% | 4%
Cc1c(Cl)cccc1NC(=O)Cn1c(=O)nc(-c2ccccc2)c2ccccc21 | 1% | . | -6%
Cc1ccc(C(C)C)c(OCC(=O)NCC2(N3CCOCC3)CCCCC2)c1 | -1% | . | 7%
COc1cc(OC)c(N(C)C(=O)Nc2cn(CC(C)C)c(=O)c3ccccc23)cc1Cl | -2% | . | ?
O=C(Nc1ccc(N2CCCCC2)c(Cl)c1)c1ccc(N2CCOCC2)c([N+](=O)[O-])c1 | -3% | 14% | -1%
CC(C)(C)OC(=O)N1CCC(c2c(C(=O)N3CCC(c4ccccc4)C3)cnn2-c2cccc(Cl)c2)CC1 (stereo not drawn) | -6% | . | ?
O=C1OCCN1C(=O)[C@H]1[C@H](c2ccc(Cl)cc2)C(c2cccc(Cl)c2)=NN1c1ccccc1 | -14% | ? | 18µM*
O=C(/C=C\c1ccco1)Nc1nc(-c2ccccc2)cs1 | 1% | 24% | 10%
O=C(Nc1nnc(C2CC2)s1)c1ccc(Cl)c(S(=O)(=O)N2CCc3ccccc3C2)c1 | -5% | 5% | 25µM*
COc1cccc([C@@H]2Oc3ccc(OC)cc3C[C@H]2OC(=O)NCc2ccco2)c1 | -1% | . | 0%
COc1ccc(CCNc2nc3ccccc3c3nc(-c4cccc(C)c4)nn23)cc1OC | -3% | . | 5%
COc1ccc(OC)c(CCNC(=O)c2cnn(-c3ccccc3)c2C2CCN(C(=O)OC(C)(C)C)CC2)c1 | -10% | . | ?
C=Cc1ccc(C=C)cc1 | 8% | . | 14%
FC(F)(F)c1ccc(Cl)cc1 | -7% | . | -6%
O=C(/C=C/NNC(=O)c1cccc(Br)c1)c1cccc(Br)c1 | -6% | -61% | 7.9µM*
Cc1nc2cc(-c3ccccc3)nn2c(C)c1CCC(=O)N1CCN(c2ccc(F)cc2)CC1 | -2% | . | 1%
O=C(Nc1ccccc1)N1CC[C@@]2(CCCN(C(=O)c3cnccn3)C2)C1 | 1% | . | -9%
CCc1nnc(NC(=O)c2oc3cc(C)c(C)cc3c2C)s1 | -1% | 3% | 13µM*
CC1(C)C[C@](C)(C(=O)c2ccccc2)C=C1c1ccccc1 | 0% | . | 2%
Cc1ccc(-c2nc3c4ccccc4n(CC(=O)NCc4ccc(F)cc4)c(=O)n3n2)cc1 | 2% | . | 27%
O=c1cc(CN2CCN(c3ccccc3)CC2)c2cc(O)c(-c3ccccc3)cc2o1 | -2% | -5% | 10µM*
CCCC(C)C(=O)Nc1nc(C)c(-c2csc(Nc3ccccc3OC)n2)s1 (stereo not drawn) | 5% | 11% | ?
Cc1cccc(C2=N[C@@H](Cc3ccccc3)CO2)c1 | -1% | . | -24%
CC(C)c1ccc(NC(=O)CN2C(=O)COc3ccc(S(=O)(=O)Nc4ccccc4)cc32)cc1 | -8% | . | 20µM*
SMILES | Cruzain Triton | NS1 function inh | Cruzain inh noDet
COc1ccccc1CNC(=O)c1cc2cc3ccc(Cl)cc3nc2o1 | 0% | . | 0%
O=C(CSc1ccccc1)Nc1ccc(N2CCN(c3ccccc3)CC2)c(F)c1 | 9% | 3% | 13µM*
COc1ccc(C2CC(=O)c3cc(-c4nc(-c5cccc([N+](=O)[O-])c5)cs4)c(=O)n(-c4ccccc4)c3C2)cc1 (stereo not drawn) | 0% | . | -4%
C[C@]12C[C@H](O)CC(CO)(CO)C1[C@H](O)C[C@@]13CC4[C@@H](CC12)[C@@]4(C)C3 (stereo partly drawn) | -1% | . | 4%
Cc1[nH]nc2c1C(c1ccc(O)cc1)C1=C(CC(C)(C)CC1=O)N2 (stereo not drawn) | . | 2% | .
Cc1oc(-c2ccc(Cl)cc2)cc1-c1nn2c(-c3ccoc3C)nnc2s1 | -6% | 10µM* | 7%
CC(=O)CSCc1ccccn1 | -1% | 0% | -8%
Cc1cc(N2CCC(C)CC2)nc2ccc(NC(=O)CCC(=O)N3CCN(c4cccc(C(F)(F)F)c4)CC3)cc12 | 13µM* | . | ?
CN(Cc1ccccc1)C(=O)[C@H](Cc1ccc2ccccc2c1)NC(=O)[C@@H]1C[C@@H](O)CN1C(=O)c1cn(C)c2ccccc12 | -1% | . | ?
